Measurements from PubChem BioAssay AID504847 (National Center for Advancing Translational Sciences (NCATS), 2011).
Screen size: about 400,000 compounds; about 3,700 (0.93%) were called active. Inconclusive results (about 3%) are left out. The sample holds actives, similar compounds and a random draw of the others, so the mix is not that of the screen. Calls follow the shape of the dose curve; as a rule, active = well fitted inhibition curve with a large enough effect; inconclusive = small, poorly fitted or top-dose-only effect, or another doubt; inactive = no such curve, though single readings can be large or run the other way.

biological target: Vitamin D3 receptor (Homo sapiens) (UniProt P11473); assay: Inhibitors of the vitamin D receptor (VDR): qHTS; conditions: VDR-SRC2-3 peptide fluorescence polarization, 2 h; max response, negative = inhibition: stronger effect = lower value
Sequence (P11473 whole entry, looked up): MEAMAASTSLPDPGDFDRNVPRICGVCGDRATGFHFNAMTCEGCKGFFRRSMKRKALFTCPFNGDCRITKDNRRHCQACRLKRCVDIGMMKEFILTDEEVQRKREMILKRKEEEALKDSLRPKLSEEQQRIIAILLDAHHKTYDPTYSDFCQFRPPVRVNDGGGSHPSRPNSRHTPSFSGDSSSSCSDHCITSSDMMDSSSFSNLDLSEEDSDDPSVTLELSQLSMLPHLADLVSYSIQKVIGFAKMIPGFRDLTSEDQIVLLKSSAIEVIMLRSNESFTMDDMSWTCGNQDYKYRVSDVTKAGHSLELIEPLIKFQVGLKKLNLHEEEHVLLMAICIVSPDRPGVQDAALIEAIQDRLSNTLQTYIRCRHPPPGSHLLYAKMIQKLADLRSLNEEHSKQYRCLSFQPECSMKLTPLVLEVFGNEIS
Summary of the method: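 Reagent solutions, kept cold and dark, are dispensed first; compounds are then pinned in at 23 nl, plates briefly spun, and incubated 2 h at ambient temperature. Inhibition of VDR–SRC2-3 peptide binding is read by fluorescence polarization.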
% is scaled to controls: 0 for no effect and ±100 for the full control effect; potency is read from the fitted curve at half-maximal effect.

Row | SMILES | Potency | max response, negative = inhibition
1 | CCCCC(=O)NC(c1ccc(OC)c(OC)c1)c1ccc2cccnc2c1O (centres undefined) | – | 6.08% (inactive)
2 | O=C(Nc1ccccc1-c1ccccc1)c1cccs1 | 70.8 µM (active) | –
3 | Cc1ccc(C2C=C(c3ccc(Cl)cc3)Nc3nc(NC(=O)CCC(=O)O)nn32)cc1 (centres undefined) | – | -1.64% (inactive)
4 | Cc1ccc(F)cc1NC(=O)CCSc1nc(-c2ccco2)cc(C(F)(F)F)n1 | – | 7.81% (inactive)
5 | CC(=O)Oc1ccc(N(C(C)=O)S(=O)(=O)c2ccc3ccccc3c2)cc1Br | – | 7.52% (inactive)
6 | Cc1c(Br)cc(C(=O)N2CCCCCC2)c(C)c1C | – | -2.34% (inactive)
7 | COc1ccc2[nH]c3c(c2c1)CCN(C(=O)CCC1CCCC1)C3c1ccc(F)cc1 (centres undefined) | – | 12.3% (inactive)
8 | O=C(NC(=S)Nc1ccccc1C(=O)O)c1ccc(-c2ccc(Br)cc2)o1 | 70.8 µM (active) | –
9 | C#CC(C)(CC)NC(=O)Cn1nnc(-c2ccc(OCc3c(F)cccc3Cl)cc2)n1 (centres undefined) | – | 15.5% (inactive)
10 | CN(Cc1ccco1)c1cc(-c2ccccc2C(F)(F)F)ncn1 | 39.8 µM (active) | –
11 | Cc1ccc(NC(=O)CN2CCC(C(N)=O)CC2)cc1[N+](=O)[O-] | – | -4.1% (inactive)
12 | O=C(Nc1ccc2ccccc2c1[N+](=O)[O-])c1ccccc1 | – | -2.31% (inactive)
13 | CC(NC(=O)c1cc2c(=O)n3ccccc3nc2n(C(C)C)c1=N)c1ccccc1 (centres undefined) | – | -2.71% (inactive)
14 | CC(=O)c1ccccc1NC(=O)C1CC(=O)N(c2ccc3c(c2)OCCO3)C1 (centres undefined) | – | 0.279% (inactive)
15 | O=C(NNC1CC(=O)N(c2cccc(Cl)c2)C1=O)c1cccnc1 (centres undefined) | – | 4.73% (inactive)
16 | Cc1cccc(-c2nc(SCc3ccc(Br)cc3)n3[nH]c(=O)cc3n2)c1 | – | 11.8% (inactive)
17 | Cc1cccc(N2CCN(c3ccc(C(=O)O)cc3NC(=O)c3ccccc3F)CC2C)c1 (centres undefined) | – | 1.51% (inactive)
18 | CCOC(=O)C1=NOC(Cn2cc(C(C)=O)c(=O)[nH]c2=O)C1 (centres undefined) | – | 1.11% (inactive)
19 | CCOc1cc(C(=O)Nc2nnc3n2CCS3)cc(OCC)c1OCC | – | -8% (inactive)
20 | Cc1ccc(-c2nc(=N)sn2Cc2ccccc2)cc1 | 17.8 µM (active) | –
21 | CCCCC/C=C\C[C@H](O)/C=C/C=C/C=C/[C@@H](O)CCCC(=O)O | – | 7.71% (inactive)
22 | O=C(/C=C/NNC(=O)c1cccc(Br)c1)c1ccccc1 | – | 0% (inactive)
23 | COc1cc2c(cc1OC)CC(=O)N(CCCN(C)C[C@H]1Cc3cc(OC)c(OC)cc31)CC2 | – | 7.93% (inactive)

Row | SMILES | Potency | max response, negative = inhibition
24 | CCOC(=O)c1c(C)[nH]c(CCC(=O)NCCCN2CCN(c3cc(C)ccc3C)CC2)c1C | – | 1.52% (inactive)
25 | CCOc1ccc(C(=O)N2CCN(CCc3ccccn3)CC2)cc1 | – | -7.3% (inactive)
26 | Cc1ccc(SC(CC(=O)c2ccc(C(C)(C)C)cc2)C(=O)O)cc1 (centres undefined) | 20 µM (active) | –
27 | FC(F)(F)c1ccccc1-c1nc(-n2ccnc2)c2ccccc2n1 | 50.1 µM (active) | –
28 | COc1cc(/C=N/N2CCN(c3ccccc3)CC2)ccc1OC(C)=O | – | -1.69% (inactive)
29 | O=c1[nH]c2ccccc2n2c(-c3ccccc3)nnc12 | 12.6 µM (active) | –
30 | COc1ccc(-c2cc(=O)oc3cc(OCC(=O)N[C@@H](Cc4c[nH]c5ccccc45)C(=O)O)ccc23)cc1 | – | -24.6% (inactive)
31 | O=c1[nH]c(CSc2ncc(-c3ccc(F)cc3)n2Cc2ccco2)nc2ccccc12 | – | 7.47% (inactive)
32 | O=C(CN1CCOCC1)Nc1cccc([N+](=O)[O-])c1 | – | -1.57% (inactive)
33 | COc1ccc(C2Nc3ccc(NC(=O)COC(C)=O)cc3C(=O)N2Cc2ccccc2)cc1COc1ccc(NC(C)=O)cc1 (centres undefined) | – | -2.53% (inactive)
34 | CC1CCN(C(=S)c2cccc([N+](=O)[O-])c2)CC1 | – | 9.7% (inactive)
35 | COc1cccc(C(=O)NCCS(=O)(=O)NCC2CCCO2)c1 (centres undefined) | – | -19.7% (inactive)
36 | CCc1ccc(OCCCn2c(CCCNC(=O)C3CCCCC3)nc3ccccc32)cc1 | – | -1.15% (inactive)
37 | COc1cc(Cl)c(C)cc1NC(=O)CCc1nc2cccnc2n1Cc1cccs1 | – | 3.57% (inactive)
38 | Cc1ccccc1NC(=O)CSC(=O)c1ccccc1 | 79.4 µM (active) | –
39 | Cc1ccc(C(=O)Nc2ccc3[nH]c(=O)c(=O)[nH]c3c2)cc1 | – | -3.19% (inactive)
40 | COc1ccc(N2CCN(c3nc(-c4ccccc4F)nc4ccccc34)CC2)cc1 | – | 21.1% (inactive)
41 | COc1ccc(C2C(=O)N(C3CCCCC3)CC(=O)N2Cc2ccccc2Cl)cc1OC (centres undefined) | – | 5.49% (inactive)
42 | CN(C)N=Nc1ccc2nc[nH]c2c1 | 35.5 µM (active) | –
43 | CC(C)c1ccc(C2CC(=O)N3CN(C4CCCCC4)CSC3=C2C#N)cc1 (centres undefined) | 14.1 µM (active) | –
44 | CC(C)(C)SCCNC(=O)c1cccc([N+](=O)[O-])c1 | – | -16.4% (inactive)
45 | O=C(Nc1cccc(-c2nc3ccccc3o2)c1)c1cccc(Br)c1 | – | 4.46% (inactive)
46 | CCOc1ccc(S(=O)(=O)NCCC(=O)NCC2CCCO2)cc1 (centres undefined) | – | -3.32% (inactive)

Row | SMILES | Potency | max response, negative = inhibition
47 | COc1ccc(/C=C/C(=O)c2cc(Br)ccc(=O)c2O)cc1 | 50.1 µM (active) | –
48 | CC1=C(c2ccc(C)c(C)c2)S(=O)(=O)NC1=NCc1ccccc1Cl | – | 4.51% (inactive)
49 | Cc1cc(C)cc(NS(=O)(=O)c2cc3c(cc2C)NC(=O)CO3)c1 | – | -6.49% (inactive)
50 | Cc1ccc2nc(/C(C#N)=C/c3ccc(-c4ccc(C(=O)OC(C)C)cc4)o3)[nH]c2c1 | – | -0.457% (inactive)
51 | C[C@]12CC[C@@H]3c4ccc(O)cc4C[C@@H](CCCCCCCCCS(=O)CCCC(F)(F)C(F)(F)F)C3[C@@H]1CC[C@@H]2O (some centres undefined) | – | -2.01% (inactive)
52 | O=C(Cn1ncc(N2CCCC2)c(Br)c1=O)c1ccc(Cl)cc1 | – | -1.29% (inactive)
53 | CCC(=O)Nc1ccc2nc(SCC(=O)N3CCc4ccccc43)sc2c1 | – | 13% (inactive)
54 | Cc1nn(-c2ccc(N3CCCCC3)nn2)c(C)c1CCC(=O)NCc1ccc(F)cc1 | – | 11.6% (inactive)
55 | CCOc1cc(C(=O)OCC(=O)Nc2cccc(C)c2)ccc1OCC(=O)N1CCOCC1 | – | 8.55% (inactive)
56 | CCc1ccccc1OCCSc1nc(-c2cccs2)nc2cc(=O)[nH]n12 | – | -2.15% (inactive)
57 | COc1cc(C(=O)Nc2ccc(-n3c(C)nc4ccccc4c3=O)cc2)cc(OC)c1OC | – | -3.22% (inactive)
58 | COC(=O)c1nc(NC(=O)c2ccccc2)n[nH]1 | – | -20% (inactive)
59 | Cc1ccc(S(=O)(=O)c2nc(-c3cccs3)oc2NCc2cccnc2)cc1 | – | -8.24% (inactive)
60 | CCOc1ccccc1CNC(=O)c1cnc2c(-c3ccc(OCC)c(OCC)c3)c(C)nn2c1C | – | 12.6% (inactive)
61 | CC(C)Oc1ccc(CC(=O)NNC(=S)Nc2ccc(Br)cc2)cc1 | 70.8 µM (active) | –
62 | CCOC(=O)/C=C/c1ccc(C(F)(F)F)cc1S(=O)(=O)NC(C)(C)C | 79.4 µM (active) | –
63 | Cc1ccc(-n2nc(-c3ccco3)cc2C(=O)NCc2cccnc2)cc1 | 70.8 µM (active) | –
64 | Cc1ccc(-c2nn3c(=O)cc(CN4CCN(S(=O)(=O)c5ccc(Cl)cc5)CC4)nc3s2)cc1 | – | 6.31% (inactive)
65 | CC1CCN(C(=O)c2ccc3c(c2)NC(=O)CN3)CC1 | – | 8.33% (inactive)
66 | Cc1ccc(-c2cnc(NCc3ccc(C(C)C)cc3)n2C)cc1 | – | -12.2% (inactive)
67 | COC(=O)c1sc(=S)n(-c2ccccc2)c1N | 79.4 µM (active) | –
68 | O=C(Nc1ccccc1Cl)/C(Cl)=C(\Cl)S(=O)c1ccccc1 (centres undefined) | 3.98 µM (active) | –
69 | OCCN1CCN(CC/C=C2\c3ccccc3Sc3ccc(C(F)(F)F)cc32)CC1 | – | -15.9% (inactive)

Row | SMILES | Potency | max response, negative = inhibition
70 | Cc1ccc2ccc3c(c2n1)NS(=O)(=O)c1ccccc1-3 | – | -4.3% (inactive)
71 | Cc1cccc(N2CCN(C(=O)CCn3c(=O)c4cccn4c4cccnc43)CC2C)c1 (centres undefined) | – | -1.09% (inactive)
72 | O=C(NCc1ccccc1)c1ccc2c(c1)nc1n2CCCCC1 | – | 12.2% (inactive)
73 | Cc1ccc(-c2noc(-c3nnn(-c4cccc(C(F)(F)F)c4)c3N)n2)cc1 | – | 7.83% (inactive)
74 | COc1cc(OC)c(C(=O)Nc2ccc(N(C)C)cc2)cc1OC | – | -2.21% (inactive)
75 | COc1ccccc1N1CCN(/N=C\C(Br)=C\c2ccccc2)CC1 | 44.7 µM (active) | –
76 | Cc1cccc(C)c1NC(=O)NC1=CCCN1C | – | 8.2% (inactive)
77 | CCOc1ccc(N(CC)C(=O)c2noc3c2COc2ccc(C)cc2-3)cc1 | – | 8.55% (inactive)
78 | CCOC(=O)c1cccc(NS(=O)(=O)c2cc(-c3cnc(C)o3)ccc2OC)c1 | – | 1.33% (inactive)
79 | COc1ccc(Cl)cc1NC(=O)CSc1nc(=O)[nH]c2c1CCCC2 | – | -3.46% (inactive)
80 | COc1ccccc1CNc1nccn(-c2ccc(F)cc2)c1=O | – | 6.76% (inactive)
81 | CC(=O)OC1=C(C(C)=O)N(Cc2ccccc2)S(=O)(=O)c2ccccc21 | – | 8.35% (inactive)
82 | CC1(C)OC2CC(=O)OC[C@@]23C1CC(=O)[C@]1(C)C3CC[C@@]2(C)C(c3ccoc3)OC(=O)C3O[C@@]321 (some centres undefined) | – | 3.74% (inactive)
83 | CCOC(=O)c1ccc(NC2=CC(c3ccc(OCC)cc3)N(c3ccc(C(=O)OCC)cc3)C2=O)cc1 (centres undefined) | 28.2 µM (active) | –
84 | CC(C)(C)NC(=O)NC(=O)COC(=O)C1c2ccccc2Oc2ccccc21 | – | -16.6% (inactive)
85 | CCc1ccccc1NC(=O)Cn1c(=O)n(CC2CCC(C(=O)NCCc3ccccc3)CC2)c(=O)c2ccccc21 (centres undefined) | – | -18.5% (inactive)
86 | Cc1ccc(NC(=O)CSc2nc3c([nH]c4ccccc43)c(=O)n2-c2ccccc2)cc1Cl | – | 5.44% (inactive)
87 | COc1ccc(-c2onc(C)c2C)cc1S(=O)(=O)NCC1CCN(Cc2cccc(F)c2)CC1 | – | -0.795% (inactive)
88 | COc1ccc(OC)c(-n2c(-c3ccn[nH]3)n[nH]c2=S)c1 | – | -3.11% (inactive)
89 | COc1cc(OC)c(NC(=O)Cc2ccc(-n3c(C)nc4cccnc43)cc2)cc1Cl | – | 1.5% (inactive)
